Assay outcomes (PubChem)
BAZ2B block = blocks human BAZ2B. AlphaScreen BAZ2B-H3K14Ac peptide displacement. Potency, µM (highest dose often 114 µM), inactives show at the highest dose activity change, negative = inhibition, most hits filed as inhibitors. hit rate 4.4% among 360,000. AID 504333; note: % is set by controls: 0 for no effect and ±100 for the full control effect; nearly all actives have a fitted effect of over 60% in size
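In this displacement format the biotinylated H3(5-23) peptide acetylated at Lys14 serves as ligand at 50 nM, with BAZ2B at 50 nM in PBS pH 7.4 containing 0.01% Tween-20. Donor and acceptor beads are 10 ug/mL final.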
G9a block = G9a (human) methyltransferase inhibition | Q96KQ7 | G9a H3K9 monomethylation, AlphaScreen, 2 h | Potency, µM (series often up to 102 µM), for the others: top-dose activity, negative = inhibition, actives largely listed as inhibitors | hit rate 8.8% among 350,000 | AID 504332; note: % is set by controls: 0 for no effect and ±100 for the full control effect; nearly all actives have a fitted effect of over 75% in size
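Chemiluminescent proximity detection of H3K9 monomethylation, read after 10 min bead incubation in the dark. Reaction: 20 nM G9a, 500 nM biotin-H3K9 peptide, 20 uM SAM cofactor, 2 h, room temperature, following 15 min enzyme-compound preincubation.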
HP1b chromo inh = HP1-beta chromodomain-methylated histone interaction inhibition; P83916; hit rate 0.56% among 390,000; AlphaScreen HP1-beta / biotin-H3K9me3 peptide binding; Potency, µM (top dose mostly 114 µM), for the others: top-dose activity change, negative = inhibition, usual class: inhibitors; note: nearly all actives have a fitted effect of over 70% in size
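HP1-beta protein (50 nM final) preincubated 30 min at room temperature with biotinylated H3(1-18)K9me3 peptide (50 nM) in PBS pH 7.4, 0.01% Tween-20, then compound added for 30 min. AlphaScreen streptavidin donor/nickel chelate acceptor beads (10 ug/mL final), 30 min dark, luminescence read.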
JMJD2A Tudor = JMJD2A Tudor domain (human) inhibition; O75164; AlphaScreen JMJD2A-Tudor / H3K4me3 peptide binding; Potency, µM (titrated, usually from 114 µM), for inactives: top-dose activity change, negative = inhibition, hits mostly inhibitors; hit rate 4.4% among 390,000; note: % is set by controls: 0 for no effect and ±100 for the full control effect; nearly all actives have a fitted effect of over 50% in size
L3MBTL1 inh = blocks human L3MBTL1. Q9Y468. AlphaScreen L3MBTL1–H3K9me1 peptide binding. Potency, µM (doses to about 57.1 µM), inactives show at the highest dose activity, negative = inhibition, most hits filed as inhibitors. hit rate 0.66% among 230,000; note: % is set by controls: 0 for no effect and ±100 for the full control effect; nearly all actives have a fitted effect of over 60% in size
Target sequence (Q9Y468 whole entry, looked up): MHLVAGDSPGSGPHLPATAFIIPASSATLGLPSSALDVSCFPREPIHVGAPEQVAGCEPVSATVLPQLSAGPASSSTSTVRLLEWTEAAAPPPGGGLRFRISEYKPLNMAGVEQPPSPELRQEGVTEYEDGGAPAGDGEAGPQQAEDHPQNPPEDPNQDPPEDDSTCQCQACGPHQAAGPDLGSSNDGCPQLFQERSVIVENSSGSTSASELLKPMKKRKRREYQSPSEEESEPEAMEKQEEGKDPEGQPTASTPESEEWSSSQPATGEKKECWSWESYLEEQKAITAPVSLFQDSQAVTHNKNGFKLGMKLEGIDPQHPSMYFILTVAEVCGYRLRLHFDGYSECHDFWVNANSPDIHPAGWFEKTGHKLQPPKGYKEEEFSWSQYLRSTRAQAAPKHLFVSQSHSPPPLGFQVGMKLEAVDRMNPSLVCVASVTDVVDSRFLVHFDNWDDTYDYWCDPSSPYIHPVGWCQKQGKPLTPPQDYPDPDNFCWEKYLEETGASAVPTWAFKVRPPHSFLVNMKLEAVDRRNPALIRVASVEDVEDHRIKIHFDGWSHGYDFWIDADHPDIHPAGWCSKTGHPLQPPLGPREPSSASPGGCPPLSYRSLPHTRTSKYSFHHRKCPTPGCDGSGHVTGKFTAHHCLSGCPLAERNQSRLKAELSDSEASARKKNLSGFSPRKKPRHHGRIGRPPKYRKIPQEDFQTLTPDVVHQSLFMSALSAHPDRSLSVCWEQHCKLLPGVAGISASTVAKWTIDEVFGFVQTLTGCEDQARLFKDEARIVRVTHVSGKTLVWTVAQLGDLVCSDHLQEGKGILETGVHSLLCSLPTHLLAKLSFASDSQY
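L3MBTL1 50 nM + b-AHA-H3(1-15)K9me1 75 nM, 30 min RT; compound added, 30 min RT; streptavidin donor/Ni-chelate acceptor beads 10 ug/mL each final, 30 min RT dark; AlphaScreen read.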
Sfp inh = inhibitors of Bacillus subtilis Sfp phosphopantetheinyl transferase | Q9F4F7 | Biochemical Sfp PPTase activity, qHTS | Potency, µM, for the others: largest response in the series, negative = inhibition, usual class: inhibitors | hit rate 3.5% among 310,000 | AID 1490;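 note: the enzyme is Sfp with the accession as filed and its product quenches rhodamine fluorescence; 0% = enzyme reaction without inhibitor and -100% = no enzyme wells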
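Fluorescence-quenching assay with 15 nM Sfp, 5 uM rhodamine-CoA and 12.5 uM BHQ-2-labelled ybbR peptide in pH 7.6 Hepes/MgCl2 buffer. Enzyme was pre-incubated with compound for 15 min at room temperature. Rate was taken from the 30-min fluorescence change (525/598 nm).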
Starred values were filed as active, the others as inactive; u = inconclusive; x = not tested or not shown; [ ] = remark or other dose. A selection: hits, their analogues and other compounds. The true share with any hit is near 12%. Calls come from the whole dose curve; as a rule, active = well fitted curve in the direction sought with a large enough effect; inconclusive = small, poorly fitted or top-dose-only effect, or another doubt; inactive = no such curve, though single readings can be large; an effect the other way counts as inactive or inconclusive. Potency is the fitted concentration of half-maximal effect.

SMILES	BAZ2B block	G9a block	HP1b chromo inh	JMJD2A Tudor	L3MBTL1 inh	Sfp inh
Cc1ccc(NC(=O)c2cc(S(=O)(=O)N3CCCCC3)c[nH]2)cc1N(C)C	3%	5%[59 µM]	21%	-30%	x	x
CCC(=O)Nc1ccc(C)cc1-c1nc2ccccc2n(C(C)C(=O)Nc2ccccc2CC)c1=O (centres undefined)	0%	u	47%	-32%	x	x
CCOC(=O)C1CCN(Cc2cc(Cl)c3ccccc3c2O)CC1	u	45µM*	-9%	-21%	x	u
O=C(CN1CCN(c2ccc(F)cc2)CC1)Nc1ccccc1[N+](=O)[O-]	u	-4%	50µM*	u	-9%	-1%
NC(=O)c1ccsc1NC(=O)COC(=O)c1ccc(Cl)nc1	17%	-24%	18%	-13%	-9%	x
COCCCNC(=O)Nc1cc(C(=O)NCc2ccc(OC)cc2)ccc1N1CCCC1	-20%	-8%[59 µM]	25%	-14%	x	x
O=S(=O)(O)c1cccc(N=Nc2c(O)ccc3ccccc23)c1	11µM*	x	u	u	x	u
O=C(O)c1oc2ccccc2c1-n1cccc1	4%	u	-4%	79µM*	-8%	-2%
N#Cc1ccc(Oc2ccc(-c3nc4ccccc4nc3-c3ccccc3)cc2)cc1C#N	-3%	13%[59 µM]	43%	0%	11%	6%
COc1ccccc1N1CCN(C(=O)c2ccccc2SCC(=O)NCc2ccco2)CC1	-4%	50µM*	19%	-22%	-2%	x
COc1cccc(/C=N/n2c(-c3n[nH]c4c3CCC4)n[nH]c2=S)c1OC	-16%	2.5µM*	u	3.2µM*	-4%	u
Cc1[nH]n(S(=O)(=O)c2ccccc2)c(=O)c1N=Nc1cccc(Cl)c1	6%	x	30%	-17%	-2%	6%
Cn1c(=O)c(=O)n(C)c2cc(N3CCOCC3)c(NS(=O)(=O)c3ccc(F)c(Cl)c3)cc21	-4%	-41%[59 µM]	57%	-13%	x	10%
CCc1nnc(SCC(=O)Nc2nccs2)n1CC	-12%	-2%	26%	-18%	x	11%
Cc1ccc(NC(=O)C2CCCN(S(=O)(=O)c3cnc[nH]3)C2)cc1C (centres undefined)	8%	-8%[59 µM]	22%	-32%	3%	10%
COc1ccc(C2/C=C\CN(C(=O)NC(C)C)CC(=O)N2Cc2ccc(F)cc2)cc1 (centres undefined)	3%	9%[59 µM]	21%	-21%	x	-3%
Cc1ccc(NC(=O)Cn2nnc(C(=O)NCCc3ccccc3)c2N)c(C)c1	u	-13%[59 µM]	13%	11µM*	x	-6%
Cc1cc(N2CCC(C(=O)Nc3ccccc3Cl)CC2)n2nc(C)c(-c3ccc(Cl)cc3)c2n1	-5%	-1%[59 µM]	19%	-12%	x	x
COc1ccc(NC(=O)CCNC(=O)C2CCN(S(=O)(=O)c3ccc(OC)cc3)CC2)cc1	-12%	4%	23%	-19%	x	12%
S=C(Nc1ccccc1)Nc1nc2ccccc2n1CCOc1ccc(Cl)cc1	7.1µM*	-10%[59 µM]	u	u	11µM*	u
CC(=O)C1=C(C)NC(SCC(N)=O)=C(C#N)C1C (centres undefined)	-8%	u	u	13µM*	x	40µM*
CCN(CC)S(=O)(=O)c1cc(-c2nn(C)c(=O)c3ccccc23)ccc1C	50µM*	u	-2%	u	-21%	-13%
CCc1cc2c(=O)n(Cc3ccco3)c(SCC(=O)NC3CCS(=O)(=O)C3)nc2s1 (centres undefined)	-20%	50µM*	11%	-28%	3%	32µM*
NNC(=O)c1cccc(Cn2cc(Br)c([N+](=O)[O-])n2)c1	-23%	40µM*	55%	3%	x	-12%
COc1ccc(S(=O)(=O)Nc2ccc(C)c(C)c2)cc1	x	x	x	-20%	x	x
SMILES	BAZ2B block	G9a block	HP1b chromo inh	JMJD2A Tudor	L3MBTL1 inh	Sfp inh
Cc1nn(Cc2cccc(C(=O)Nc3ccn(Cc4ccccc4F)n3)c2)c(C)c1[N+](=O)[O-]	-34%	27%[12.7 µM]	23%	-3%	x	22µM*
O=C(c1ccc(S(=O)(=O)N2CCC(c3nc4ccccc4[nH]3)CC2)cc1)N1CCOCC1	u	7.9µM*	-12%	28µM*	0%	50µM*
CCOC(=O)c1ccc(-n2c(CN3CCN(CC)CC3)nc3ccc([N+](=O)[O-])cc3c2=O)cc1	x	56µM*	35%	-15%	x	-6%
Cc1ccc2[nH]c3c(c2c1)CN(C(=O)CN1CCN(c2cccc(C)c2C)CC1)CC3	35µM*	u	-18%	56µM*	-16%	2%
CSc1ccc(C(=S)N2CCN(C)CC2)cc1	4%	u	-15%	-18%	-3%	6.3µM*
Cc1cc(C)c(OCCCNC2CCCC2)c(Br)c1	u	x	6%	79µM*	-2%	-29%
O=C(Nc1nnc(SCCC2OCCO2)s1)C1CC(=O)N(c2ccccc2)C1 (centres undefined)	-24%	22µM*	31%	-14%	x	-17%
O=C(CN1CCN(CCN2C(=O)c3cccc4cccc(c34)C2=O)CC1)c1ccc(Cl)cc1	-34%	7.9µM*	x	x	-16%	-11%
O=C(CCCn1c(SCC(=O)NC2CCCCC2)nc2ccccc2c1=O)NCC1CCCO1 (centres undefined)	2%	-2%	17%	-7%	-3%	6%
CC(NC(=O)c1ccco1)C(c1cccs1)N1CCN(c2ccccc2)CC1 (centres undefined)	u	u	12%	u	-2%	3%
S=c1[nH]nc(-c2cc(-c3ccccc3)n[nH]2)n1/N=C/c1ccc(Cl)c(Cl)c1	45µM*	u	129%	50µM*	-18%	-24%
COc1ccccc1CNCc1ccc(OC)c2ccccc12	x	x	-16%	18µM*	x	x
COCCN1C(=O)/C(=C/c2ccc(OCc3ccc(C(=O)O)cc3)c(OC)c2)SC1=Nc1ccccc1	56µM*	50µM*	-22%	u	-19%	-29%
Cc1cc(C(=O)N/N=C/c2cc(Cl)cc([N+](=O)[O-])c2O)n[nH]1	50µM*	x	27%	u	-28%	12%
c1ccc(CNc2nc(N3CCN(Cc4ccccc4)CC3)nc3ccccc23)cc1	50µM*	u	-2%	-34%	x	56µM*
CC1(C)Cc2c(sc3[nH]c(=S)[nH]c(=O)c23)CO1	-4%	x	-15%	89µM*	43%	u
COCCn1ccc2c(OCC(=O)Nc3cccc(C(F)(F)F)c3)cccc2c1=O	1%	-18%[59 µM]	23%	-1%	x	x
CC(=O)N/C(=C/c1ccccc1)C(=O)N1CCCCC1	-1%	50µM*	19%	-10%	u	8%
